Assay [1] is described as follows: antimalarial activity against Dd2 strain (AID 2302;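 active = growth inhibition above 50% at the single 2 µM test dose, taken to imply half-maximal potency below 2 µM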;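 note: 0% = DMSO untreated growth and 100% = chloroquine plus artemisinin killed control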). Particulars: P. falciparum Dd2 in RBCs, LDH growth readout, 72 h; at 2 µM; stronger effect = higher value.
Assay [2] in a line: HepG2 cytotoxicity, primary screen, cytotoxicity control for P. falciparum antimalarial project, cell-based, ATP luminescence (AID 2303;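 active = inhibition above 50%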;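 note: 0% = DMSO wells and 100% = digitonin-killed cells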). The settings on record: HepG2 viability, 24-48 h, at 10 µM, stronger effect = higher value.
Assay [3] has as its target L-lactate dehydrogenase (Plasmodium falciparum (isolate CDC / Honduras)) (UniProt Q27743). Briefly: PfLDH activity inhibition – cell lysate, 3D7 strain, counter-screen for P. falciparum growth inhibition project (AID 2304).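 Note: 0% = vehicle and 100% = reference inhibitor.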 The settings on record: P. falciparum 3D7 crude extract, LDH APAD/NBT absorbance; at 2 µM; stronger effect = higher value.
Assay [4] can be described thus: inhibition of 3D7 malaria parasite growth – strain 3D7 (AID 2306).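 Note: 0% = DMSO wells and 100% = chloroquine plus artemisinin control wells.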 Particulars: P. falciparum 3D7 erythrocytic growth, LDH absorbance, 72 h; at 2 µM; stronger effect = higher value.
Assay [5] has as its target Calcium-dependent protein kinase 1 (Plasmodium falciparum (isolate 3D7)) (UniProt P62344). Briefly: PfCDPK1 kinase inhibitors, biochemical, TCAMS library (AID 1159585; cut-off not given, nearly all actives have IC50 up to about 0.98 µM;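 note: inhibitors leave more ATP so luminescence rises with inhibition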). Particulars: recombinant PfCDPK1, Kinase-Glo ATP depletion luminescence. (Kinase-Glo reads ATP consumption through a luciferase reaction.)
Assay [6] deals with Plasmodium falciparum protein kinase 6 (PK6, PF3D7_1337100) (UniProt Q8IDW1). In words: PfPK6 kinase inhibitors, biochemical, TCAMS library (AID 1159586). The settings on record: recombinant PfPK6, Kinase-Glo ATP depletion luminescence.
For assay [7], the target named is Protein kinase 7 (PK7), Plasmodium falciparum 3D7 (PF3D7_0213400) (UniProt Q7YTF7). Briefly: inhibition of Plasmodium PK7 catalytic activity – biochemical, TCAMS antimalarial set, Kinase-Glo luminescence (AID 1159587). Particulars: recombinant PfPK7, Kinase-Glo ATP depletion luminescence.
In assay [8] the target is Calcium-dependent protein kinase 4 (Plasmodium falciparum (isolate 3D7)) (UniProt Q8IBS5). Briefly: PfCDPK4 kinase inhibitors, biochemical, TCAMS library (AID 1159588; cut-off not given, nearly all actives have IC50 up to about 0.91 µM). Particulars: recombinant PfCDPK4, Kinase-Glo ATP depletion luminescence.

Each structure is given as a SMILES string. A number with no mark means an inactive call. For some of these results: Results with a measured potency or affinity are listed apart. Calls of active or inactive are those of the source. Unless noted, the rule behind the calls is not given here.

In PubChem BioAssay one finds growth inhibition, inhibition and outcome data, which are given here for 20 molecules.

L-lactate dehydrogenase (Plasmodium falciparum (isolate CDC / Honduras)), sequence (Q27743 whole entry, looked up): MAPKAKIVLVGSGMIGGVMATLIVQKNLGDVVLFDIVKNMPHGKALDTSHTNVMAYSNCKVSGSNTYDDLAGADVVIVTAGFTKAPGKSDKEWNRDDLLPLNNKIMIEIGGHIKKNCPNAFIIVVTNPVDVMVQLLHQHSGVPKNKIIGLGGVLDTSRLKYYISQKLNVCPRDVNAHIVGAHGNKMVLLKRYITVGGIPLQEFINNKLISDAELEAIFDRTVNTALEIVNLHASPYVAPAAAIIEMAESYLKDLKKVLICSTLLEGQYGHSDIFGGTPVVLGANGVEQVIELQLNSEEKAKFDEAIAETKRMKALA
Calcium-dependent protein kinase 4 (Plasmodium falciparum (isolate 3D7)), sequence (Q8IBS5 whole entry, looked up): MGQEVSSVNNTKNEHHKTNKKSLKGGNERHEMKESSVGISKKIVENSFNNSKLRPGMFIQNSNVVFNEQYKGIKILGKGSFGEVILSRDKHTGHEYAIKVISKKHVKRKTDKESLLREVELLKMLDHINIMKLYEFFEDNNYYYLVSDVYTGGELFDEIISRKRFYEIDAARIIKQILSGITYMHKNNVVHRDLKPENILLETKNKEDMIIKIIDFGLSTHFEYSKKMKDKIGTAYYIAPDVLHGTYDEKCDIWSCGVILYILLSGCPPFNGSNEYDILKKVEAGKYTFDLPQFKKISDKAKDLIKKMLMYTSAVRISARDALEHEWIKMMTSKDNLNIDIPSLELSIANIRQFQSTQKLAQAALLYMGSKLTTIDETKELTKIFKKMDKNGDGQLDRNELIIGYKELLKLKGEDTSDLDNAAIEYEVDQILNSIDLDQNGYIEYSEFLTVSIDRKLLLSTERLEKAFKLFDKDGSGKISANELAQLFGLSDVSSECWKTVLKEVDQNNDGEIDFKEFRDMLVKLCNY
Calcium-dependent protein kinase 1 (Plasmodium falciparum (isolate 3D7)), sequence (P62344 whole entry, looked up): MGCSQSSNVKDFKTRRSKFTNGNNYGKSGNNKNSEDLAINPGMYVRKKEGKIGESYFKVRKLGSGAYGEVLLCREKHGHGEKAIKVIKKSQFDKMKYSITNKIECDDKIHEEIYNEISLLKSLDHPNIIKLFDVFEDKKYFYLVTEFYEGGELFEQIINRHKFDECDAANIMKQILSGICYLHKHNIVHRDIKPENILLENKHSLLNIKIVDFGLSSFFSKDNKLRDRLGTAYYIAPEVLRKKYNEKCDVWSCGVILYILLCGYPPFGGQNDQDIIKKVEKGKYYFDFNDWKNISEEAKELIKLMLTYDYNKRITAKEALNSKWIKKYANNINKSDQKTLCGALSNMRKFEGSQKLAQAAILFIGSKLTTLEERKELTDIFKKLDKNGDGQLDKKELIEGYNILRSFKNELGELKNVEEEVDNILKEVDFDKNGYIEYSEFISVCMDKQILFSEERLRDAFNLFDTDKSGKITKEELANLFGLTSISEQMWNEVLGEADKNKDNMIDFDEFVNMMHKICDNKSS
Plasmodium falciparum protein kinase 6 (PK6, PF3D7_1337100), sequence (Q8IDW1 1-305): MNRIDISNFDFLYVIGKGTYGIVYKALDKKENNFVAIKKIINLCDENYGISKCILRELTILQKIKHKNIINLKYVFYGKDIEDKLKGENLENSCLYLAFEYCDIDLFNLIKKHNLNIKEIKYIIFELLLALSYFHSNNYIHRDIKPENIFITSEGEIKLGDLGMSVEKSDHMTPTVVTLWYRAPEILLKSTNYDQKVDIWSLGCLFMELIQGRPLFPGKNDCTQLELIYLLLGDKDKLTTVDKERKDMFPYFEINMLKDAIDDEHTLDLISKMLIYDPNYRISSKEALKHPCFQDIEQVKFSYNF
Protein kinase 7 (PK7), Plasmodium falciparum 3D7 (PF3D7_0213400), sequence (Q7YTF7 1-343): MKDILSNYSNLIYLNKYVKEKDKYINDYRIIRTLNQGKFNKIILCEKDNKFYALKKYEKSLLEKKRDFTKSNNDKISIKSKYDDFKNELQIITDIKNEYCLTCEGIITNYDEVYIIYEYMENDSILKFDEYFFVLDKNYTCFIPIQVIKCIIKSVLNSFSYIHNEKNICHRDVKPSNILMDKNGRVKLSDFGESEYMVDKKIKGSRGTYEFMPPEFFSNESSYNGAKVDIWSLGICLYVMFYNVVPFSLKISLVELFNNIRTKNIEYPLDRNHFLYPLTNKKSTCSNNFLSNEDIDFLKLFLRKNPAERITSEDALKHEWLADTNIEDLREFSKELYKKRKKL

As usually defined, the inhibition is the drop in the measured response relative to a control, in per cent. Turning to `O=C(Nc1ccccc1)c1cnc[nH]1`, the growth inhibition in assay [1] is -1%; in assay [4], 92% (active). Moreover, the inhibition is -7% in assay [2] and 1% in assay [3]. Besides, the result in assay [5], in assay [6], in assay [7] and in assay [8] was inactive.

With `CN(C)CCCNc1ncnc2c1[nH]c1ccc(F)cc12`, the growth inhibition in assay [1] was -1%; in assay [4], 100% (active). Besides, the inhibition was 14% in assay [2] and 1% in assay [3]. In addition, the result in assay [5], in assay [6], in assay [7] and in assay [8] was inactive.

For `O=C(Nc1cccc(-c2ccc(-c3nc4ccc(F)cc4[nH]3)cc2)c1)Nc1ccc(Cl)c(Cl)c1`, the growth inhibition in assay [1] is 49%; in assay [4] it was 100% (active). Further, the inhibition in assay [2] was 79% (active); in assay [3], 3%. In addition, the outcome in assay [5], in assay [6], in assay [7] and in assay [8] was inactive.

Consider `OC(c1n[nH]c(=S)n1-c1ccccc1)C(O)c1n[nH]c(=S)n1-c1ccccc1` (stereo not given), for which the results for the growth inhibition in assay [1] and in assay [4] were 89% (active) and 92% (active), respectively. The inhibition was 18% in assay [2] and 4% in assay [3]. The result in assay [5], in assay [6], in assay [7] and in assay [8] was inactive.

Consider `CCCCCCCN(Cc1ccc(OC(C)(C)C(=O)OCC)cc1)C(=O)Nc1ccccc1OC(F)(F)F`, for which the growth inhibition in assay [1] is 68% (active); in assay [4], 95% (active). Also, the inhibition is -2% in assay [2] and 3% in assay [3]. Also, the result in assay [5], in assay [6], in assay [7] and in assay [8] was inactive.

Take `O=C(/C=C/c1ccc(Cl)c(Cl)c1)NCCCCN1CCCN(C(=O)Nc2ccc(Cl)c(Cl)c2)CC1`: the growth inhibition in assay [1] is 1%; in assay [4], 96% (active). For the same molecule, the inhibition is 22% in assay [2] and 3% in assay [3]. Further, the result in assay [5], in assay [6], in assay [7] and in assay [8] was inactive.

Regarding `Cc1cc(N[C@@H](CC(C)C)C(=O)NCc2cccs2)nc(NCCc2cccs2)n1`, the figures for the growth inhibition in assay [1] and in assay [4] were 13% and 92% (active), respectively. Moreover, the inhibition was -3% in assay [2] and -4% in assay [3]. Moreover, the outcome in assay [5], in assay [6], in assay [7] and in assay [8] was inactive.

`Cc1c(S(=O)(=O)Nc2ccc3ccn(CCN(C)C)c3c2)sc2ccc(Cl)cc12`: the growth inhibition in assay [1] was 94% (active); in assay [4], 98% (active). For the same molecule, the inhibition in assay [2] was 15%; in assay [3], 0%. Also, the result in assay [5], in assay [6], in assay [7] and in assay [8] was inactive.

As for `N=c1c(C(=O)NCc2ccccc2)cc2c(=O)n3ccccc3nc2n1CCc1ccccc1`, the values for the growth inhibition in assay [1] and in assay [4] were 25% and 99% (active), respectively. Moreover, the inhibition was 5% in assay [2] and -6% in assay [3]. Besides, the result in assay [5], in assay [6], in assay [7] and in assay [8] was inactive.

On to `c1ccc(C(c2cccs2)N2CCN(Cc3ccc(OCCCN4CCCCC4)cc3)CC2)cc1` (stereo not given), for which the growth inhibition in assay [1] is 14%; in assay [4], 91% (active). The inhibition in assay [2] was 41%; in assay [3], 2%. Moreover, the outcome in assay [5], in assay [6], in assay [7] and in assay [8] was inactive.

Consider `Cc1c(C(=O)[C@@H]2C[C@H]2CN2CCC(N3CCCCC3)CC2)sc2ccccc12`, for which the figures for the growth inhibition in assay [1] and in assay [4] were 19% and 94% (active), respectively. Besides, the inhibition in assay [2] was 35%; in assay [3], -1%. Further, the outcome in assay [5], in assay [6], in assay [7] and in assay [8] was inactive.

Take `Cc1cc(O)c(CN(C)Cc2ccc3c(c2)OCO3)cc1C(C)C`: the growth inhibition in assay [1] is 74% (active); in assay [4], 98% (active). Also, the results for the inhibition in assay [2] and in assay [3] were 9% and 0%, respectively. Moreover, the outcome in assay [5], in assay [6], in assay [7] and in assay [8] was inactive.

As to `Cc1cccc2[nH]c(-c3cccc(-c4ccc(NC(=O)c5cccnc5)cc4)c3)nc12`, the growth inhibition in assay [1] was 45%; in assay [4], 100% (active). For the same molecule, the inhibition in assay [2] is 64% (active); in assay [3] it was -1%. In addition, the outcome in assay [5], in assay [6], in assay [7] and in assay [8] was inactive.

As to `CCCc1ccc(S(=O)(=O)NC2CCN(c3ccnc(Nc4ccc(OC)cc4)n3)C2)cc1` (stereo not given), the growth inhibition was 45% in assay [1] and 89% (active) in assay [4]. For the same molecule, the inhibition in assay [2] is 42%; in assay [3], 0%. Moreover, the outcome in assay [5], in assay [6], in assay [7] and in assay [8] was inactive.

`Cc1[nH]c(C)c(-c2ccc(-c3ccc(OC(F)(F)F)cc3)nc2)c(=O)c1Cl`: the growth inhibition in assay [1] and in assay [4] was 95% (active) throughout. Further, the values for the inhibition in assay [2] and in assay [3] were 11% and -6%, respectively. The outcome in assay [5], in assay [6], in assay [7] and in assay [8] was inactive.

With `O=C(NC1CCC(CCN2Cc3ccc(Br)cc3C2)CC1)c1cccc(-c2cccnc2)c1` (stereo not given), the values for the growth inhibition in assay [1] and in assay [4] were 73% (active) and 99% (active), respectively. Also, the inhibition is 14% in assay [2] and 5% in assay [3]. Further, the outcome in assay [5], in assay [6], in assay [7] and in assay [8] was inactive.

For `O=C1COc2cc(Cl)c(CNC3CCN(CCc4ccnc5c(F)cc(F)cc45)CC3)nc2N1`, the growth inhibition in assay [1] was 49%; in assay [4], 98% (active). The inhibition in assay [2] was 96% (active); in assay [3], -2%. Also, the outcome in assay [5], in assay [6], in assay [7] and in assay [8] was inactive.

On to `COc1cc(F)c2nccc([C@@H](O)CN3CCC(NCc4nc5c(F)cccc5[nH]4)CC3)c2c1`, for which the growth inhibition in assay [1] is 5%; in assay [4] it was 99% (active). The inhibition is 11% in assay [2] and -4% in assay [3]. In addition, the result in assay [5], in assay [6], in assay [7] and in assay [8] was inactive.

On to `Cc1ccc(C(=O)Nc2ccc(OC3CCN(CCC(C)C)C3)c(Cl)c2)cc1` (stereo not given), for which the growth inhibition was 38% in assay [1] and 83% (active) in assay [4]. For the same molecule, the figures for the inhibition in assay [2] and in assay [3] were 63% (active) and 0%, respectively. Also, the result in assay [5], in assay [6], in assay [7] and in assay [8] was inactive.

For `Cc1nc2nc(N)nc(N)c2c(C)c1Cc1ccccc1`, the values for the growth inhibition in assay [1] and in assay [4] were 0% and 95% (active), respectively. In addition, the inhibition in assay [2] is 62% (active); in assay [3], 3%. In addition, the result in assay [5], in assay [6], in assay [7] and in assay [8] was inactive.
